nsP2pro primary: blocks chikungunya virus nsP2 protease peptide cleavage; FRET peptide cleavage, nsP2pro, fluorescence 1 h; Potency, µM (titrated, usually from 24.9 µM), without a hit: at the top dose activity change, negative = inhibition, usual class: inhibitors; 1.1% of 31,000 active; further: nearly all actives have a fitted effect of over 60% in size
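Enzyme 150 nM, substrate 2.5 uM (both final); Tris-HCl 10 mM pH 8.0 + 0.01% Tween 20; cpd up to 25 uM, 7 pts; 15 min preinc., 1 h RT; fluorescence ex 525/em 598.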
CHIKV nsP2 cell: secondary cell-based test for CHIKV nsP2 protease inhibitors; 10% of 450 active; shares compounds with nsP2pro primary; Potency, µM (titrated, usually from 51.1 µM), for the others: at the highest dose activity change, negative = inhibition, actives largely listed as inhibitors; cell-based CHIKV nsP2 protease reporter assay; further: nearly all actives have a fitted effect of over 70% in size
NSP2 full ctr: inhibits full-length CHIKV NSP2 enzyme; shares compounds with nsP2pro primary; Full-length CHIKV NSP2 protease enzymatic counterscreen; Potency, µM (series often up to 50.7 µM), for the others: at the highest dose activity change, negative = inhibition, hits mostly inhibitors; 39% of 410 active; AID 1964101; further: nearly all actives have a fitted effect of over 65% in size
Furin counter: inhibits human furin in a CHIKV nsP2 protease selectivity counterscreen; shares compounds with nsP2pro primary; Recombinant human furin enzymatic counterscreen, fluorogenic substrate; Potency, µM (series often up to 50.6 µM), for the others: at the top dose activity change, negative = inhibition, usual class: inhibitors; 6% of 410 active; AID 1964102
NS23 peptide cs: blocks CHIKV nsP2 protease cleavage of endogenous NS2/3 peptide; shares compounds with nsP2pro primary; Purified CHIKV nsP2 protease, endogenous NS2/3 peptide cleavage; Potency, µM (series often up to 51 µM), without a hit: at the highest dose activity change, negative = inhibition, hits mostly inhibitors; 34% of 410 active; further: nearly all actives have a fitted effect of over 55% in size
Papain cs: selectivity counter-screen for CHIKV nsP2 protease inhibitors: papain; shares compounds with nsP2pro primary; 5% of 410 active; Potency, µM (top dose mostly 51 µM), without a hit: at the top dose activity change, negative = inhibition, usual class: inhibitors; purified papain protease activity, enzymatic inhibition; AID 1964104
nsP2pro confirm: confirmation of CHIKV nsP2 protease inhibitors; AID 1964105; shares compounds with nsP2pro primary; Potency, µM (titrated, usually from 25.5 µM), inactives show at the highest dose activity change, negative = inhibition, actives largely listed as inhibitors; 43% of 410 active; CHIKV nsP2 protease enzymatic activity, qHTS; further: nearly all actives have a fitted effect of over 75% in size
HCV NS3 counter: inhibits HCV NS3/4A protease in an nsP2pro selectivity counterscreen; HCV NS3/4A protease biochemical counterscreen; Potency, µM (top dose mostly 50.9 µM), most hits filed as inhibitors; 20% of 410 active; AID 1964106; shares compounds with nsP2pro primary; further: nearly all actives have a fitted effect of over 55% in size
* = called active by the depositor; i = inactive; ? = inconclusive; [ ] = another dose, or the depositor's remark. The full list was thinned out, with hits kept by preference. The call rests on the fitted dose curve. On the % scale 0 is the no-effect control and ±100 the full control effect; potency means the concentration at half of the fitted maximal effect.

SMILES	nsP2pro primary	others
O=C(Nc1nc(-c2ccccc2)cs1)c1ccncc1NS(=O)(=O)c1ccc2c(c1)CCC2	i
Nc1ncnc2c1ncn2[C@@H]1O[C@H](CN[S+](=O)([O-])NC(=O)c2cccc(-c3noc(-c4ccccc4F)n3)c2)[C@@H](O)[C@H]1O	i
Cc1ccc(S(=O)(=O)Nc2ccccc2C(=O)Nc2ccc(-c3ccccc3)cn2)cc1	i
CC(C)Oc1ccc(-c2ccc(=O)n(CC(=O)NCCc3ccccc3)n2)cc1	1%
NC(CO)C(=O)NNCc1ccc(O)c(O)c1O (stereo not drawn)	1.8µM*	CHIKV nsP2 cell=-9%;NSP2 full ctr=6.5µM*;Furin counter=-9%;NS23 peptide cs=4.1µM*;Papain cs=-1%;nsP2pro confirm=1.3µM*;HCV NS3 counter=?
COc1cccc(CN2C[C@@H](CO)[C@H](NC(=O)C3CCC3)C2)c1	-14%
O=C(O)[C@H]1C2CCC(CC2)[C@@H]1Nc1nc(-c2c[nH]c3ncc(F)cc23)ncc1F	?	CHIKV nsP2 cell=-11%;NSP2 full ctr=-36%;Furin counter=-11%;NS23 peptide cs=i;Papain cs=?;nsP2pro confirm=?;HCV NS3 counter=i
O=C(Cc1cccc(Cl)c1)NCCNC(=O)c1cccc(-c2ccsc2)c1	i
Cc1cc(Nc2ccc(NC(=O)c3ccc(Nc4ccnc5ccccc45)cc3)cc2)nc(N)n1	-22%
CC(C)=CCCC(C)=CCCC(C)=CCCC=C(C)CCC=C(C)CCC=C(C)C	-7%
C=C1C(=O)O[C@@H]2/C=C(/C)[C@@H](OC(C)=O)C/C=C(\C)C[C@@H](OC(=O)/C(=C/CO)CO)[C@@H]12	-8%[10 µM]
O=C(Cc1ccccc1)Nc1sc2c(c1C(=O)Nc1ccccc1)CCCCC2	-28%
COc1ccc(-c2noc(-c3cccnc3NCc3ccco3)n2)cc1	?	CHIKV nsP2 cell=-4%
Cc1[nH]c2ccccc2c1CCNCc1ccc(/C=C/C(=O)NO)cc1	33%
CN(C)S(=O)(=O)N1CCc2nn(C)c(=O)n2CC1	-23%
O=C(Nc1nc(-c2ccccc2)cs1)c1ccncc1NS(=O)(=O)c1cccc2cccnc12	i
O=C(NC1CCCCC1)N[C@H]1CO[C@H]2[C@@H]1OC[C@@H]2n1nnnc1-c1ccc2c(c1)OCO2	2.8µM*	CHIKV nsP2 cell=-11%;NSP2 full ctr=18µM*;Furin counter=16µM*;NS23 peptide cs=16µM*;Papain cs=-2%;nsP2pro confirm=4.5µM*;HCV NS3 counter=?
CCN(CC)C(=O)N1CCC(c2noc(COc3ccc(F)cc3)n2)C1 (stereo not drawn)	-8%
CSc1ccc(OCc2ncc([N+](=O)[O-])n2C)cc1	-6%
C=C1C(=O)O[C@@H]2[C@H]1[C@H](O)C[C@]1(C)[C@@H](O)CC=C(C)[C@@H]21	?	CHIKV nsP2 cell=?;NSP2 full ctr=-7%;Furin counter=2%;NS23 peptide cs=-11%;Papain cs=-11%;nsP2pro confirm=-17%;HCV NS3 counter=i
CCC(C)/C=C(C)/C=C/C1=CC2=C(Cl)C(=O)C(C)(OC(C)=O)C(=O)C2=CN1CCCCC(N)C(=O)O (stereo not drawn)	-21%[10 µM]
CCN(CC)C(=O)[C@@H]1CCC[C@@H](NC(=O)c2ccc(Cl)cc2)CN(C)C(=O)C1	-7%[39.2 µM]
Oc1cccc(-c2c3nc(c(-c4cccc(O)c4)c4ccc([nH]4)c(-c4cccc(O)c4)c4nc(c(-c5cccc(O)c5)c5ccc2[nH]5)CC4)C=C3)c1	?	CHIKV nsP2 cell=2%;NSP2 full ctr=18µM*;Furin counter=2%;NS23 peptide cs=18µM*;Papain cs=?;nsP2pro confirm=14µM*;HCV NS3 counter=i
CCN(CC)C(=O)[C@@H]1CCC[C@@H](NC(C)=O)CN(C)C(=O)C1	-7%[39.2 µM]
COc1ccc(C2Nc3ccccc3C(=O)N2CCCN(C)C)cc1COc1c(C)cc(NC(C)=O)cc1C (stereo not drawn)	4%
SMILES	nsP2pro primary	others
CS(=O)(=O)c1cnc(NCCn2ccnc2)nc1C1CCCNC1 (stereo not drawn)	i
Cc1cc(OCCCS(C)(=O)=O)cc(C)c1-c1cccc(COc2ccc(C3=CC(=O)NS3=O)cc2)c1 (stereo not drawn)	485%
CCS(=O)(=O)c1ncc(Cl)c(C(=O)Nc2ccccc2)n1	72%
O=C(NCc1ccccc1)c1nc(S(=O)(=O)Cc2ccc(F)cc2)ncc1Cl	7.6µM*	CHIKV nsP2 cell=0.46µM*;NSP2 full ctr=12µM*;Furin counter=-2%;NS23 peptide cs=5.2µM*;Papain cs=-4%;nsP2pro confirm=3.6µM*;HCV NS3 counter=?
CCOc1ccc(NC(=O)NCC2CCCN2c2ccc(OC)cc2)cc1 (stereo not drawn)	-2%
Oc1ccc(CCNCCCCCCNCCc2ccccc2)cc1O	-13%
CCOc1ccccc1CN1C[C@@H](CO)[C@H](C2CCN(C(C)=O)CC2)C1	2%
N#Cc1ccc(-c2ccc(CNc3ccc(N4CCOCC4)cc3)o2)cc1	-20%
Oc1ccc(C(O)CNCCCCCCNCC(O)c2ccc(O)c(O)c2)cc1O (stereo not drawn)	?	CHIKV nsP2 cell=91%;NSP2 full ctr=?;Furin counter=26µM*;NS23 peptide cs=-10%;Papain cs=-4%;nsP2pro confirm=26%;HCV NS3 counter=i
Cc1ccc(CN(Cc2ccco2)C(=O)c2ccc(Cl)cc2Cl)cc1	32%
Cc1cccc(-c2noc([C@@H]3Cc4nc[nH]c4CN3C(=O)C3CCCCC3)n2)c1	72%[39.2 µM]
CSCCC(C=O)NC(=O)C(CC(C)C)NC(=O)C(CC(C)C)NC(C)=O (stereo not drawn)	-22%
N#Cc1cccc([C@@H](NCC2CC2)c2ccc(F)c(NC(=O)c3cc(C(F)(F)F)nn3-c3cccc(CN)c3)c2)c1	56%
C=CC(C)(O)CC/C=C(\C)COC1O[C@H](CO)[C@@H](O)[C@H](O)[C@H]1O (stereo partly drawn)	116%
CCC(CC)c1cc([C@H]2CN3CC[C@H]2C[C@@H]3CNC2CCN(C)CC2)nc(-c2ccncc2)n1	5%
Cc1ccccc1-c1noc(-c2cccnc2NCc2ccco2)n1	-28%
CN(C)c1ccc2nc(NC(=S)N3CCN(c4cccc(C(F)(F)F)c4)CC3)sc2c1	i
COC[C@@H]1OC(=O)/C(=C\N(C)CCCN(C)C)C2=C(O)C(=O)C3=C([C@@H](OC(C)=O)C[C@@]4(C)[C@@H]3CC[C@@H]4O)[C@@]21C	-11%
Cc1cnn(CCC(=O)NC2CCN(c3ccc(=O)n(C)n3)CC2)c1	-5%
O=C1NC2(CN([S+](=O)([O-])c3ccccc3)C2)Oc2ccccc21	-20%[39.2 µM]

Bioassay records as filed in PubChem.
